Experimental findings from PubChem BioAssay (EPA / NIEHS) are described below.

Active and inactive are the calls of the source. How the source made its calls: active means hit-call score of the fitted dose curve at least 0.9, where 1 is the maximum; inactive means score below 0.9.

The experiment deals with Hepatocyte nuclear factor 3-beta (Homo sapiens) (UniProt Q9Y261). As to the kind of experiment: ATG_FoxA2_CIS: Attagene CIS-FACTORIAL HepG2 Assay for human Forkhead box A2 (FOXA2) (AID 2282942). To be noted: HepG2 cis-reporter transcription factor activity, 24 h; actives raise or lower the signal. Here is the method: ATG_CIS is a cell-based, multiplexed-readout assay that uses HepG2, a human liver cell line, with measurements taken at 24 hours after chemical dosing in a 24-well plate.ATG_FoxA2_CIS is one of 52 assay component(s) measured or calculated from the ATG_CIS assay. It is designed to make measurements of mRNA induction, a form of inducible reporter, as detected with fluorescence intensity signals by Reverse transcription polymerase chain reaction (RT-PCR) and Capillary electrophoresis technology.Data from the assay component ATG_FoxA2_CIS was analyzed into 1 assay endpoint. This assay endpoint, ATG_FoxA2_CIS, was analyzed with bidirectional fitting relative to DMSO as the negative control and baseline of activity. Using a type of inducible reporter, measures of mRNA for gain or loss-of-signal activity can be used to understand the reporter gene at the transcription factor-level as they relate to the gene FOXA2. Furthermore, this assay endpoint can be referred to as a primary readout, because this assay has produced multiple assay endpoints where this one serves a reporter gene function. To generalize the intended target to other relatable targets, this assay endpoint is annotated to the dna binding intended target family, where the subfamily is forkhead box protein.
Chain of Hepatocyte nuclear factor 3-beta (Homo sapiens) (Q9Y261 whole entry, looked up): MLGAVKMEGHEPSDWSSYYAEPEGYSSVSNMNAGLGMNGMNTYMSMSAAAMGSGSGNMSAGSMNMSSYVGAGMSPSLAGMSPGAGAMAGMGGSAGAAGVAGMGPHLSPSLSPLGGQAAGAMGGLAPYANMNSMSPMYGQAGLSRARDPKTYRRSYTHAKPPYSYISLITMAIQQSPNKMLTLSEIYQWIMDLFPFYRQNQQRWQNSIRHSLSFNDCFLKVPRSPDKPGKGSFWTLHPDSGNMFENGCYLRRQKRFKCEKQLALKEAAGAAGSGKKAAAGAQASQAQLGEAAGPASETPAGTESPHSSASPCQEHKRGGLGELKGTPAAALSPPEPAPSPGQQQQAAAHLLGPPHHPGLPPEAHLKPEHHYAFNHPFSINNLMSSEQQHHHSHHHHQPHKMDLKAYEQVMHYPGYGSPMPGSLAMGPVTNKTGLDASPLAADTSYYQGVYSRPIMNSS
Human liver HepG2 cells are transiently transfected with multiple reporter transcription units (MRTUs) in 6-well plates using FuGene 6 reagent (Roche; 3 ml FuGene/1 mg DNA). The MRTU constructs are regulated by a cis-regulating element (promoter). […] A major difference between the CIS and TRANS system is that in CIS activities of endogenous TFs are measured, whereas the TRANS assay evaluates changes in activities of exogenous, chimeric NR-Gal4 proteins. […] At the end of 24 hour incubation, total RNA was isolated using TriZol reagent (Invitrogen). The isolated RNA is then reverse-transcribed using oligo(dT) primer and Mo-MLV reverse transcriptase (Invitrogen) with DNAse I (Ambion) treatment for 30 min. The one-tenth of the produced cDNA was amplified by PCR using Taq DNA polymerase (Invitrogen) and two reporter sequence-specific primers. The PCR products were fluorescently labeled by primer extension with 6-arboxyfluorescein (6-FAM) 5'-labeled reporter sequence-specific primer (2 min at 95 C, 20 s at 68 C and 10 min at 72 C) and these products were digested with 5U of HpaI (New England Biolabs) for 2h at 37 C. The fragments were purified using Qiaquick PCR columns (Qiagen), analyzed on an ABI 3130xL genetic analyzer (Applied Biosystems) with peak positions identified by using a set of X-rhodamine (ROX)-labeled MapMarker1000 molecular weight standards (BioVentures). The raw capillary electrophoresis data was processed using Attagraph software (Attagene).
For `C#CC1(O)CC[C@H]2[C@@H]3CCC4=CCCC[C@@H]4[C@H]3CC[C@@]21C` (stereo not given in full), the compound was classed as inactive.

As for `CC(C)(C)C1CCCCC1=O` (stereo not given), the outcome was inactive.

For `CCCCCCC1(C)CCC(=O)O1` (stereo not given), the result was inactive.

As for `CCOC(=O)c1ccccc1C(=C1C=C(Br)C(=O)C(Br)=C1)c1cc(Br)c(O)c(Br)c1`, the AC50 is 43.6 µM (active).

Consider `CC1=CC[C@H]2C[C@@H]1C2(C)C`, for which the compound was classed as inactive.

For `O=S(=O)(Oc1ccc(Cl)cc1Cl)c1ccccc1`, the compound was called inactive.

Consider `O=CN1CCCCC1`, for which the compound was classed as inactive.

Regarding `Nc1ccc(N)c(Cl)c1`, the outcome was inactive.

Consider `CCCCCCOC(=O)C(C)CC` (stereo not given), for which the compound was called inactive.

Consider `O=c1c2ccccc2nnn1CCl`, for which the call was inactive.

For `OC1OCCOC1O` (stereo not given), the outcome was inactive.

Take `C=C[C@](C)(O)CC[C@@H]1[C@@]2(C)CCCC(C)(C)[C@@H]2CC[C@@]1(C)O`: the call was inactive.

`C=C(C)[C@H]1CC=C(C)CC1`: the compound was called inactive.

In the case of `[Cl][Nd]([Cl])[Cl]`, the outcome was inactive.

For the compound `CC(=O)CC(N)=O`, the compound was called inactive.

As to `CCOC(=O)[C@H](C)O`, the result was inactive.

As for `Cc1cnc(NC(=O)C2=C(O)c3ccccc3S(=O)(=O)N2C)s1`, the compound was called inactive.

For `CC1=Nc2ccc3ccccc3c2C1(C)C`, the compound was called inactive.

Turning to `C=CC(=O)OCCC(=O)O`, the compound was classed as inactive.

As to `CCCCCCCCCCOC(C)=O`, the result was inactive.

Take `CC(=O)NS(=O)(=O)c1ccc(N)cc1`: the compound was classed as inactive.

Regarding `CCCCCCCCCCCCCCCC(=O)OCC`, the compound was classed as inactive.

With `CCCNC(=O)NS(=O)(=O)c1ccc(Cl)cc1`, the call was inactive.

As to `C=CC(=O)NC(C)(C)CS(=O)(=O)O`, the compound was classed as inactive.

`O=C1c2cccc(O)c2C(=O)c2c(O)cc(CO)cc21`: the result was inactive.

In the case of `CCCCC/C=C\CCC=O`, the compound was called inactive.

As to `ON(Cc1ccccc1)Cc1ccccc1`, the outcome was inactive.

In the case of `CCCC(=O)OCc1ccccc1`, the call was inactive.

For `Nc1ccc2cc3ccccc3cc2c1`, the compound was called inactive.

Regarding `CC[C@H]1OC(=O)[C@H](C)[C@@H](O[C@H]2C[C@@](C)(OC)[C@@H](O)[C@H](C)O2)[C@H](C)[C@@H](O[C@@H]2O[C@H](C)C[C@H](N(C)C)[C@H]2O)[C@](C)(O)C[C@@H](C)C(=NOCOCCOC)[C@H](C)[C@@H](O)[C@]1(C)O`, the compound was called inactive.

Turning to `CC(=O)OCC(=O)[C@@]12N=C(C)O[C@@H]1C[C@H]1[C@@H]3CCC4=CC(=O)C=C[C@]4(C)[C@H]3[C@@H](O)C[C@@]12C`, the result was inactive.

Consider `NCCCN1CCN(CCCN)CC1`, for which the compound was called inactive.

Take `CC(=O)[C@@]1(O)CC[C@H]2[C@@H]3C[C@H](C)C4=CC(=O)C=C[C@]4(C)[C@@]3(F)[C@@H](O)C[C@@]21C`: the compound was called inactive.

`CN1C(=O)N(C)C(O)C1O` (stereo not given): the outcome was inactive.

`[Cl][Bi]([Cl])([c]1ccccc1)([c]1ccccc1)[c]1ccccc1`: the call was inactive.

For `O=C1CCCC(=O)O1`, the outcome was inactive.

For `O=C(O)Cc1c(Cl)ccc(Cl)c1Cl`, the call was inactive.

Consider `CCCOCCOCCOCCO`, for which the compound was called inactive.

With `CC(C)=CCCC(C)C=O` (stereo not given), the compound was classed as inactive.

Turning to `CN(C)c1ccc(N=Nc2ccccc2C(=O)O)cc1`, the call was inactive.
